Test [1] concerns Plasmodium falciparum Sir2 (PF13_0152, Sir2A). Nature of the test: pfSir2 binders on small-molecule microarrays, primary screen, biochemical, small-molecule microarray, 635 nm fluorescence (AID 1098).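 Also: score merges spot fluorescence intensity with its signal-to-noise ratio.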 The settings on record: small-molecule microarray binding, fluorescence 635 nm; higher = more signal.
Test [2] in a line: small-molecule microarray binders of probe aDKK1, primary screen, biochemical, biotinylated probe, 635/667 nm fluorescence (AID 1099).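 Also: score merges 667nm spot fluorescence with signal to noise across triplicate slides; reference of the scale not given here.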 The settings on record: higher = more signal.
Test [3] is described as follows: small-molecule microarray binders of probe aCHRDL2, primary screen, biochemical, biotinylated probe, 635/667 nm fluorescence (AID 1100). The settings on record: higher = more signal.
A short description of test [4]: splicing luciferase reporter signal modulators, primary screen, spliceosome inhibition project, cell-based, HEK293, splice +/- reporter (AID 1101).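 Also: HEK293 cells carrying a splicing-competent luciferase reporter gene; test concentration not given here.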 The settings on record: luminescence, 24 h, higher = more signal, called active from +8 up or from −8 down.
In test [5] the target is Fibroblast growth factor 10 (Homo sapiens) (UniProt O15520). Nature of the test: FGF10 binders on small-molecule microarrays, primary screen, biochemical, small-molecule microarray, 635 nm fluorescence (AID 1102). The settings on record: FGF10 binding, fluorescence 635 nm, higher = more signal.
Test [6] concerns glycogen synthase kinase-3 (GSK3A per assay name; protocol says GSK3B). Nature of the test: GSK3 binders on small-molecule microarrays, primary screen, biochemical, small-molecule microarray, 635 nm fluorescence, GSK3A (AID 1103). Also: the record names both GSK3A and GSK3B. The settings on record: small-molecule microarray binding, fluorescence 635 nm; higher = more signal.
In test [7] the target is Epidermal growth factor receptor (Homo sapiens) (UniProt P00533). Nature of the test: EGFR binders on small-molecule microarrays, primary screen, biochemical, small-molecule microarray, 635 nm fluorescence (AID 1104).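 Also: score merges 667 nm emission intensity with spot signal to noise over triplicate slides.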 To be noted: EGFR binding, higher = more signal.
Test [8] deals with Follistatin-related protein 3 (Homo sapiens) (UniProt O95633). Nature of the test: FSTL3 binders on small-molecule microarrays, primary screen, biochemical, small-molecule microarray, 635 nm fluorescence (AID 1105).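 Also: score merges emission near 667 nm and signal to noise per printed spot across three slides.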 To be noted: FSTL3 binding, higher = more signal.
Test [9] concerns the target Dickkopf-related protein 1 (Homo sapiens) (UniProt O94907). Nature of the test: DKK1 binders on small-molecule microarrays, primary screen, biochemical, small-molecule microarray, 635 nm fluorescence scan (AID 1106).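 Also: score merges emission near 667 nm with signal to noise over three replicate slides.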 The settings on record: DKK1 binding, higher = more signal.
Test [10] relates to Inhibin beta A chain (activin A). In words: INHBA (activin A) binders on microarrays, primary screen, biochemical, small-molecule microarray, 635 nm fluorescence scan (AID 1107).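 Also: mouse activin A protein probed at 4.33 µg/mL on printed slides; score merges bound-protein fluorescence near 667 nm with spot signal-to-noise.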 The settings on record: small-molecule microarray binding, higher = more signal.

Calls of active or inactive are those of the source.

Epidermal growth factor receptor (Homo sapiens), sequence (P00533 whole entry, looked up): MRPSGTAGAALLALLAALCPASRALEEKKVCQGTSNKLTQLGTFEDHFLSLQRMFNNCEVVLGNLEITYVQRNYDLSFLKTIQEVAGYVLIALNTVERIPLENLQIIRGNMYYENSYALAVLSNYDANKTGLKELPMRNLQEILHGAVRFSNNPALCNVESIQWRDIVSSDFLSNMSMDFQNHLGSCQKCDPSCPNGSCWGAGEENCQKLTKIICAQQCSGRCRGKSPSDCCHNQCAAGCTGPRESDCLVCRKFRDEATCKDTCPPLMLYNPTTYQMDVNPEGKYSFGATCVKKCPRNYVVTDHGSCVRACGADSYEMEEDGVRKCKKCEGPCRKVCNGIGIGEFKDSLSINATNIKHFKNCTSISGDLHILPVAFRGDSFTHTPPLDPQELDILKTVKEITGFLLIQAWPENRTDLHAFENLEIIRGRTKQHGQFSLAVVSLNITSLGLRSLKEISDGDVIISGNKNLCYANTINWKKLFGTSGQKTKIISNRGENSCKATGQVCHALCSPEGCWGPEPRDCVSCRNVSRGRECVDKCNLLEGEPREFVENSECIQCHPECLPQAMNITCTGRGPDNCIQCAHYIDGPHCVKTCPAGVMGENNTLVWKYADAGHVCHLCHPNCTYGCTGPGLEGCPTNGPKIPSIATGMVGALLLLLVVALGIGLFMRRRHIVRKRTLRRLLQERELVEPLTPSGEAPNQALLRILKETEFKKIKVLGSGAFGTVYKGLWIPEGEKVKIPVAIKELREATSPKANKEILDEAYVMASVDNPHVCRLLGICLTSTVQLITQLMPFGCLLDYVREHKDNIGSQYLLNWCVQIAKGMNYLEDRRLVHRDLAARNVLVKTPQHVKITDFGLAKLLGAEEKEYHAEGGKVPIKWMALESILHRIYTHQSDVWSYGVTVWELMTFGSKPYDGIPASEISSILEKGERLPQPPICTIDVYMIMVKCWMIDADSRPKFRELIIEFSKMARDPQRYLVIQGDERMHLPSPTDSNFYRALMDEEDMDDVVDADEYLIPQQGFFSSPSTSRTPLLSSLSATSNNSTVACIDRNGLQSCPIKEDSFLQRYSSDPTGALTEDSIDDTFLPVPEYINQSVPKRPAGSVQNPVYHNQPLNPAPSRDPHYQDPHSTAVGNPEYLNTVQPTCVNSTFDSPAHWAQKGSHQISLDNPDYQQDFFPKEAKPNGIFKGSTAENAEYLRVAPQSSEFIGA
Dickkopf-related protein 1 (Homo sapiens), sequence (O94907 whole entry, looked up): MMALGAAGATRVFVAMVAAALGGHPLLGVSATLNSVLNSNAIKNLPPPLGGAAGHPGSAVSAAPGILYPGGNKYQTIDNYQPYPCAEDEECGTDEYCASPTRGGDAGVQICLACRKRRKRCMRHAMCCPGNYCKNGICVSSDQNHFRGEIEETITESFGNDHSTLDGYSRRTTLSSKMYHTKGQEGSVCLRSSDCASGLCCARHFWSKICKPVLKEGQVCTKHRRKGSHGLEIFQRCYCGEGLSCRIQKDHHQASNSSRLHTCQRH
Follistatin-related protein 3 (Homo sapiens), sequence (O95633 whole entry, looked up): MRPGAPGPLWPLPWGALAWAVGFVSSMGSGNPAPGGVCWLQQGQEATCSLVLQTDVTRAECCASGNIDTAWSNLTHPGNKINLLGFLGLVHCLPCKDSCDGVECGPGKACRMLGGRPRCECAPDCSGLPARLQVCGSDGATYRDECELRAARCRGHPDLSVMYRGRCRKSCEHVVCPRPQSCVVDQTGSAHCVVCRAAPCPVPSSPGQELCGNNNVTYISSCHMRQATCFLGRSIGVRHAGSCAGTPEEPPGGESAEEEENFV
Fibroblast growth factor 10 (Homo sapiens), sequence (O15520 whole entry, looked up): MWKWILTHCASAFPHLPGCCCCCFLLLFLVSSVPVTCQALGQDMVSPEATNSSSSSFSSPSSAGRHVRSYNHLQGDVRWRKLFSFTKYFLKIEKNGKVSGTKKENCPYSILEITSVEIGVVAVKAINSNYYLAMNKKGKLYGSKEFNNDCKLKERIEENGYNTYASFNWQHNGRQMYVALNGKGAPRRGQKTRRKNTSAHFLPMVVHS

Take `COCCCNC(=O)[C@@]1(Sc2ccc(C)cc2)CC(=O)N(Cc2ccccc2C(F)(F)F)[C@@H]1c1ccc(CO)cc1I`: the composite z-score was 0.284 in [1]; 0.583 in test [2]; 1.07 in [3]; -1.02 in [5]; -0.981 in [6]; -1.44 in test [7]. The composite z-score in [8] was -1.73; in [9], -0.831; in test [10], 1.02. Besides, the z-score in test [4] is -0.411 (inactive).
Regarding `CCOC(=O)C[C@H]1[C@H](OC(=O)c2cc3ccccc3oc2=O)[C@@H](NC(=O)CC(C)C)c2cc(OCCCO)ccc2N1C(=O)Cc1ccc(OC)cc1`, the composite z-score in [1] is 0.621; in test [2], -0.283; in test [3], -0.309; in [5], 0.942; in test [6], 0.523; in [7], 0.145. Also, the composite z-score in [8] was 0.91; in test [9], 0.481; in test [10], -0.0372. For the same compound, the z-score in test [4] is -0.339 (inactive).
For the compound `CC(C)C(CO)N1C(=O)[C@@H]2C3C(=O)OCCC/C=C\[C@H]3OC23C=CCN(Cc2ccccc2)C(=O)[C@@H]13` (stereo not given in full), the composite z-score was 1.38 in test [1]; -0.0827 in test [2]; 0.554 in [3]; 0.0565 in test [5]; -0.54 in test [6]; -1.01 in test [7]. Moreover, the composite z-score in test [8] is -0.794; in [9] it was -0.551; in test [10], 0.111. Besides, the z-score in test [4] was -0.0848 (inactive).
As to `CC(C)N1C(=O)c2ccccc2[C@](C)(C(=O)NCC(F)(F)F)[C@@H]1c1ccc(CO)cc1`, the composite z-score was 0.0632 in [1]; 0.698 in [2]; 1.06 in [3]; -1.28 in test [5]; -0.907 in [6]; -0.333 in test [7]. Besides, the composite z-score in [8] was -0.961; in test [9], -0.693; in [10], 0.177. Moreover, the z-score in test [4] was 0.88 (inactive).
Turning to `CN(C)C(=O)[C@]1(Cc2ccccc2)N=C(c2ccc(OCCCO)cc2)O[C@@H]1c1ccccc1CN=[N+]=[N-]`, the composite z-score in [1] was found to be 0.978; in [2], 0.143; in test [3], 0.591; in test [5] it was 1.23; in test [6], 1.33; in [7] it was 0.0699. In addition, the composite z-score in [8] is 0.741; in [9] it was -0.124; in test [10], 0.406. Also, the z-score in [4] is -0.741 (inactive).
For `O=C1O[C@@H](c2ccccc2)[C@@H](c2ccccc2)N2[C@@H](c3ccccc3OCCO)[C@]3(C(=O)Nc4ccc(C#CCCO)cc43)[C@@H](C(=O)NC[C@H](O)c3ccccc3)[C@H]12`, the composite z-score was 1.69 in test [1]; 1.93 in test [2]; 1.51 in test [3]; 0.428 in [5]; -0.0642 in test [6]; 0.249 in test [7]. Further, the results for the composite z-score in [8], in [9] and in test [10] were 1.35, 0.172 and 1.41, respectively. Also, the z-score in [4] is -0.393 (inactive).
On to `C=CCOC(=O)[C@H]1[C@@H]2C(=O)O[C@@H](c3ccccc3)[C@@H](c3ccccc3)N2[C@@H](c2ccc(OCCOC(=O)[C@@H]3C[C@@H]4C(=O)N[C@@H](CCCC[N+](C)(C)C)C(=O)N4[C@@H]3c3ccc(O)cc3)cc2)[C@]12C(=O)Nc1ccc(I)cc12`, for which the composite z-score in [1] was 1.1; in test [2], 0.031; in [3], -0.211; in test [5], 1.2; in [6], 1.24; in test [7] it was 0.934. Moreover, the composite z-score in test [8] came to 1.21; in test [9], 1.07; in test [10], 0.723. The z-score in test [4] was -0.21 (inactive).
`C=CCNC(=O)[C@H]1[C@@H]2C(=O)O[C@@H](c3ccccc3)[C@@H](c3ccccc3)N2[C@@H](c2ccc(OCCO)cc2)[C@]12C(=O)Nc1ccc(C#CC3(O)CCCCCC3)cc12`: the composite z-score in test [1] turned out to be 1.19; in test [2], 0.514; in [3], 0.446; in test [5] it was 1.29; in test [6], 1.3; in test [7], 0.982. Further, the results for the composite z-score in test [8], in [9] and in test [10] were 1.29, 0.527 and 0.996, respectively. Besides, the z-score in [4] is -0.313 (inactive).
For `COCCOC(=O)N1C(=O)[C@@]2(c3cc(C#CCNC(N)=O)ccc31)[C@H](C(=O)Nc1nc3ccccc3s1)[C@H]1C(=O)O[C@H](c3ccccc3)[C@H](c3ccccc3)N1[C@@H]2c1ccccc1OCCO`, the composite z-score in [1] came out at 0.678; in [2] it was 0.376; in [3], 0.812; in test [5], 1.38; in test [6], 0.392; in [7] it was 0.597. Besides, the values for the composite z-score in test [8], in [9] and in test [10] were 1.05, 0.397 and 1.22, respectively. For the same compound, the z-score in test [4] was -0.549 (inactive).
Take `O=C(NCc1ccccc1)[C@@H]1c2ccccc2C(=O)N(Cc2ccc(OC(F)(F)F)cc2)[C@H]1c1ccc(CO)cc1`: the composite z-score is 1.34 in [1]; 0.658 in test [2]; -0.0614 in [3]; -0.354 in test [5]; 0.37 in test [6]; -0.942 in test [7]. The values for the composite z-score in test [8], in test [9] and in [10] were -0.88, -0.808 and -0.187, respectively. Moreover, the z-score in test [4] is -1.19 (inactive).
In the case of `COC(=O)C[C@H]1O[C@@]2(C[C@@H]1[Si](C)(C)C)C(=O)N(C)c1ccccc12`, the composite z-score in test [1] was 0.0786; in test [2] it was -0.251; in test [3], -0.52; in [5], 0.955; in [6], 0.59; in test [7], 0.559. Further, the values for the composite z-score in [8], in test [9] and in test [10] were 0.612, 0.525 and -1.08, respectively. Further, in test [4], the z-score was -0.662 (inactive).
